A number with no mark means an inactive call. The rule behind the calls is not given here.
target: Pantothenate synthetase (Mycobacterium tuberculosis (strain ATCC 25618 / H37Rv)) (UniProt P9WIL5); assay: Recombinant Mtb pantothenate synthetase (PanC) inhibitors, coupled enzyme, confirmatory (AID 375); settings: coupled enzyme assay; at 10 µM, stronger effect = higher value;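 note: 0% = full reaction with vehicle and 100% = no enzyme background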
Sequence (P9WIL5 whole entry, looked up): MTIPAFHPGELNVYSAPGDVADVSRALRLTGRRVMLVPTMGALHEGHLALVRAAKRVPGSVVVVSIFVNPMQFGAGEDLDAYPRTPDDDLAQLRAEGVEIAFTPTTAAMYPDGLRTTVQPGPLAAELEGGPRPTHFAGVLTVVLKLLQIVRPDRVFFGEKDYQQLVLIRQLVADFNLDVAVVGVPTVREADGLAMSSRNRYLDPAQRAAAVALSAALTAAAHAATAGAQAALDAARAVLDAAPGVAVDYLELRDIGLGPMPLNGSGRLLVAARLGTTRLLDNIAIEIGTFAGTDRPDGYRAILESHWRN

Q: `O=C(c1ccco1)N1CCN(CC2CC3C=CC2C3)CC1` (stereo not given) was tested. Which inhibition did it give?
A: 7%

Q: `Cn1c(=O)n(CCC(=O)O)c2ccccc21` was tested. Which inhibition did it give?
A: 7%

Q: With `CCCN(CCC)S(=O)(=O)c1ccc(C(=O)O)cc1` as the compound, how does the inhibition read?
A: 0%

Q: With `CCSC1=C(C#N)C(c2cccc(OC)c2)CC(=O)N1` (stereo not given) as the compound, how does the inhibition read?
A: 6%

Q: `Cc1ccc2c(c1)-c1cc(C)nn1C(c1ccc3c(c1)OCO3)N2` (stereo not given) was tested. Which inhibition did it give?
A: 0%

Q: `CCCCC(c1nnnn1C1CCCC1)N1CCN(C2CCCCC2)CC1` (stereo not given) was tested. Which inhibition did it give?
A: 1%

Q: How did the inhibition turn out when `Cc1nn(-c2ccccc2)c2[nH]c(C(F)(F)F)cc(=O)c12` was run?
A: 1%

Q: `CC1C(c2ccccc2)N(C)CCC12NC(=O)NC2=O` (stereo not given) was tested. Which inhibition did it give?
A: 1%

Q: How did the inhibition turn out when `Cc1cc(C)nc(SCc2csc(N)n2)n1` was run?
A: 1%

Q: For `O=c1[nH]c(Nc2ccccc2)cc2ccccc12`, which inhibition is on record?
A: 0%

Q: How did the inhibition turn out when `Cc1c(NS(=O)(=O)c2ccc3c(c2)c(=O)n(C)c(=O)n3C)c(=O)n(-c2ccccc2)n1C` was run?
A: 14%

Q: `O=C(Nc1ccccc1-c1ccccc1)NC1CCN(C(=O)N2CCOCC2)CC1` was tested. Which inhibition did it give?
A: 0%

Q: How did the inhibition turn out when `CC(=O)NCC(=O)OC(C)C(=O)Nc1ccc(C(C)=O)cc1` (stereo not given) was run?
A: 3%

Q: How did the inhibition turn out when `CCOCCCNC(=O)C1CCN(S(=O)(=O)c2c(C)noc2/C=C\c2ccc(OC)cc2)CC1` was run?
A: 8%

Q: `CCOC(=O)c1cccc(NC2c3ccccc3C(=O)N2Cc2ccco2)c1` (stereo not given) was tested. Which inhibition did it give?
A: 7%

Q: Which inhibition does the source give for `CSc1nc(C)cc(Oc2ccc(=O)n(C)n2)n1` here?
A: 0%

Q: `O=C(Nc1ccc(SC(F)F)cc1)c1ccc2nccnc2c1` was tested. Which inhibition did it give?
A: 0%

Q: How did the inhibition turn out when `CCOc1cccc(/C(O)=C2/C(=O)C(=O)N(CCN3CCOCC3)C2c2cccnc2)c1` (stereo not given) was run?
A: 0%

Q: How did the inhibition turn out when `CCNc1nc(NC(C)C)nc(N(C#N)CCOc2ccc(Cl)cc2Cl)n1` was run?
A: 7%

Q: `C=CCn1c(C)cc(C(=O)CSc2nc3ccccc3o2)c1C` was tested. Which inhibition did it give?
A: 9%

Q: `CCOc1cc(/C=N/n2cnnc2)cc(Br)c1O` was tested. Which inhibition did it give?
A: 0%

Q: `CN1CC=C2C(C#N)=C(N)C(C#N)(C#N)C(Cc3ccccc3)C2C1` (stereo not given) was tested. Which inhibition did it give?
A: 0%

Q: Which inhibition does the source give for `COc1ccc(-c2[nH]c(-c3cccc(OC)c3)nc2SCC(=O)NCc2ccco2)cc1` here?
A: 1%

Q: With `Clc1cccc(N2CCN(Cc3nc(-c4ccccc4)no3)CC2)c1` as the compound, how does the inhibition read?
A: 0%

Q: With `CCN(CC)CCN1C(=O)c2oc3ccc(F)cc3c(=O)c2C1c1ccncc1` (stereo not given) as the compound, how does the inhibition read?
A: 0%

Q: For `CCOCCCNCC(=O)N1CCN(S(=O)(=O)c2ccc(C)cc2)CC1`, which inhibition is on record?
A: 0%

Q: `COc1ccc(CCN2C(=O)CCC2(C)C(=O)NCc2cccnc2)cc1OC` (stereo not given) was tested. Which inhibition did it give?
A: 0%

Q: `Cc1[nH]nc2c1C(C1CC=CCC1)C(C#N)=C(N)O2` (stereo not given) was tested. Which inhibition did it give?
A: 3%

Q: Which inhibition does the source give for `CCOC(=O)Nc1ccc2c(c1)N(C(=O)CN(CC)CC)c1ccccc1C=C2` here?
A: 0%

Q: For `COc1ccc(N(CC(=O)Nc2ccc3c(c2)OCO3)S(=O)(=O)c2c(C)nn(C)c2C)cc1`, which inhibition is on record?
A: 0%

Q: `NC(N)=NC(N)=NCCc1ccccc1` was tested. Which inhibition did it give?
A: 4%

Q: `CCc1cc2c(NCCC(=O)O)nc(C)nc2s1` was tested. Which inhibition did it give?
A: 1%

Q: Which inhibition does the source give for `c1ccc(CN2CCN(c3ncnc4c3[nH]c3ccccc34)CC2)cc1` here?
A: 5%

Q: How did the inhibition turn out when `COc1ccc(N2CCN(C(c3cccs3)c3nnnn3C3CCCC3)CC2)cc1` (stereo not given) was run?
A: 6%

Q: How did the inhibition turn out when `Cc1cccc(OCC(=O)N2CCC(c3ccccc3)C2)c1` (stereo not given) was run?
A: 3%

Q: For `Cc1cc(=O)n(C)c(=O)n1CCCNc1ccccc1`, which inhibition is on record?
A: 2%

Q: For `COc1ccccc1N(CC(=O)NC1CCCC1)C(=O)c1csnn1`, which inhibition is on record?
A: 1%

Q: With `CC1CCc2nn(CC(=O)Nc3ccc(F)cc3F)cc2C1` (stereo not given) as the compound, how does the inhibition read?
A: 5%

Q: How did the inhibition turn out when `CCOC(=O)C1CCCN(c2cc(=O)n(Cc3ccc(F)cc3)c(=O)[nH]2)C1` (stereo not given) was run?
A: 2%

Q: How did the inhibition turn out when `C/C(NC1CCCC1)=C(/C#N)C(N)=O` was run?
A: 9%

From PubChem BioAssay
